# PMC11006913
# Positions count from the first letter of the chain named.
# Assays:
# Experiment in all cases: PBM; 200 nM protein, PBS
# Conditions in all cases: dsDNA, one strand shown
# HESX1 [1] = target: HESX1 (Homo sapiens, UniProt Q9UBX0 95-180, R165K)
# SIX6 [2] = target: T1, SIX6 (Homo sapiens, UniProt O95475 114-200, L167I)
# T1 sequence: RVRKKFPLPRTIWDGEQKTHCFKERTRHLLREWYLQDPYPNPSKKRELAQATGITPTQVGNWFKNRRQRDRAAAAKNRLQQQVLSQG
# HOXC9 [3] = target: HOXC9 (Homo sapiens, UniProt P31274 178-260, K195R)
# HOXC9 (Homo sapiens, UniProt P31274 178-260, K195R), sequence (P31274 178-260 K195R): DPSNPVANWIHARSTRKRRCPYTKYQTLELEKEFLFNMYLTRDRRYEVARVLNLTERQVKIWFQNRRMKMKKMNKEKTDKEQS
# SIX6 [4] = target: T2, SIX6 (Homo sapiens, UniProt O95475 114-200, L143V)
# T2 sequence: T1 sequence with L30V, I54L
# SIX6 [5] = target: T3, SIX6 (Homo sapiens, UniProt O95475 114-200, H141N)
# T3 sequence: T1 sequence with H28N, I54L
# SIX6 [6] = target: T4, SIX6 (Homo sapiens, UniProt O95475 114-200, T165P)
# T4 sequence: T1 sequence with T52P, I54L
# SIX6 [7] = target: T5, SIX6 (Homo sapiens, UniProt O95475 114-200, L167M)
# T5 sequence: T1 sequence with I54M
# SIX6 [8] = target: T6, SIX6 (Homo sapiens, UniProt O95475 114-200, L143M)
# T6 sequence: T1 sequence with L30M, I54L
# SIX6 [9] = target: T7, SIX6 (Homo sapiens, UniProt O95475 114-200, L143I)
# T7 sequence: T1 sequence with L30I, I54L
# SIX6 [10] = target: T8, SIX6 (Homo sapiens, UniProt O95475 114-200, T165G)
# T8 sequence: T1 sequence with T52G, I54L
# HESX1 [11] = target: HESX1 (Homo sapiens, UniProt Q9UBX0 95-180)
# HESX1 (Homo sapiens, UniProt Q9UBX0 95-180), sequence (Q9UBX0 95-180): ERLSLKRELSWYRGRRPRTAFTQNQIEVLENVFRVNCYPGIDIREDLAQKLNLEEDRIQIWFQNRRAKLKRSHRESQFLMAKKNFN
# SIX6 [12] = target: T9, SIX6 (Homo sapiens, UniProt O95475 114-200, T139Q)
# T9 sequence: T1 sequence with T26Q, I54L
# HOXC9 [13] = target: HOXC9 (Homo sapiens, UniProt P31274 178-260)
# HOXC9 (Homo sapiens, UniProt P31274 178-260), sequence (P31274 178-260): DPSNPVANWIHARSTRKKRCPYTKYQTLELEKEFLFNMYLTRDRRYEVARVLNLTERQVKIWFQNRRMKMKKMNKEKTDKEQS
# ALX1 [14] = target: ALX1 (Homo sapiens, UniProt Q15699 118-204, L144V)
# ALX1 (Homo sapiens, UniProt Q15699 118-204, L144V), sequence (Q15699 118-204 L144V): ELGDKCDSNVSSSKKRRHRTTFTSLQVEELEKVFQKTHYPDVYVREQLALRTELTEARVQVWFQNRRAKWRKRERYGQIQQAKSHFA
# SIX6 [15] = target: T10, SIX6 (Homo sapiens, UniProt O95475 114-200, T165A)
# T10 sequence: T1 sequence with T52A, I54L
# HOXC9 [16] = target: HOXC9 (Homo sapiens, UniProt P31274 178-260, R193K)
# HOXC9 (Homo sapiens, UniProt P31274 178-260, R193K), sequence (P31274 178-260 R193K): as the sequence (P31274 178-260) above, with R16K counted along it
# ALX1 [17] = target: ALX1 (Homo sapiens, UniProt Q15699 118-204, L144R)
# ALX1 (Homo sapiens, UniProt Q15699 118-204, L144R), sequence (Q15699 118-204 L144R): as the sequence (Q15699 118-204 L144V) above, with V27R counted along it
# SIX6 [18] = target: T11, SIX6 (Homo sapiens, UniProt O95475 114-200, L167V)
# T11 sequence: T1 sequence with I54V
# HESX1 [19] = target: HESX1 (Homo sapiens, UniProt Q9UBX0 95-180, R109Q)
# HESX1 (Homo sapiens, UniProt Q9UBX0 95-180, R109Q), sequence (Q9UBX0 95-180 R109Q): as the sequence (Q9UBX0 95-180) above, with R15Q counted along it
# SIX6 [20] = target: T12, SIX6 (Homo sapiens, UniProt O95475 114-200)
# T12 sequence: T1 sequence with I54L
# VAX1 [21] = target: VAX1 (Homo sapiens, UniProt Q5SQQ9 86-172)
# VAX1 (Homo sapiens, UniProt Q5SQQ9 86-172), sequence (Q5SQQ9 86-172): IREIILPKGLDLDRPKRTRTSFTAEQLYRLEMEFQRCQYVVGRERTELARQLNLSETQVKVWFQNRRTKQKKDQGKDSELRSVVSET
# SIX6 [22] = target: T13, SIX6 (Homo sapiens, UniProt O95475 114-200, T165I)
# T13 sequence: T1 sequence with T52I, I54L
# HESX1 [23] = target: HESX1 (Homo sapiens, UniProt Q9UBX0 95-180, P111T)
# HESX1 (Homo sapiens, UniProt Q9UBX0 95-180, P111T), sequence (Q9UBX0 95-180 P111T): as the sequence (Q9UBX0 95-180) above, with P17T counted along it
# HOXC9 [24] = target: HOXC9 (Homo sapiens, UniProt P31274 178-260, R222W)
# HOXC9 (Homo sapiens, UniProt P31274 178-260, R222W), sequence (P31274 178-260 R222W): as the sequence (P31274 178-260) above, with R45W counted along it
# HESX1 [25] = target: HESX1 (Homo sapiens, UniProt Q9UBX0 95-180, F115L)
# HESX1 (Homo sapiens, UniProt Q9UBX0 95-180, F115L), sequence (Q9UBX0 95-180 F115L): as the sequence (Q9UBX0 95-180) above, with F21L counted along it
# VAX1 [26] = target: VAX1 (Homo sapiens, UniProt Q5SQQ9 86-172, T142I)
# VAX1 (Homo sapiens, UniProt Q5SQQ9 86-172, T142I), sequence (Q5SQQ9 86-172 T142I): as the sequence (Q5SQQ9 86-172) above, with T57I counted along it
# ALX1 [27] = target: ALX1 (Homo sapiens, UniProt Q15699 118-204)
# ALX1 (Homo sapiens, UniProt Q15699 118-204), sequence (Q15699 118-204): as the sequence (Q15699 118-204 L144V) above, with V27L counted along it
# VAX1 [28] = target: VAX1 (Homo sapiens, UniProt Q5SQQ9 86-172, K157R)
# VAX1 (Homo sapiens, UniProt Q5SQQ9 86-172, K157R), sequence (Q5SQQ9 86-172 K157R): as the sequence (Q5SQQ9 86-172) above, with K72R counted along it
# HOXB9 [29] = target: HOXB9 (Homo sapiens, UniProt P17482 171-250, T197M)
# HOXB9 (Homo sapiens, UniProt P17482 171-250, T197M), sequence (P17482 171-250 T197M): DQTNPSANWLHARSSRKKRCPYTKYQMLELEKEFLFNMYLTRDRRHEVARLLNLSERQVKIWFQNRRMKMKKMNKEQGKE
# ALX4 [30] = target: ALX4 (Homo sapiens, UniProt Q9H161 200-286)
# ALX4 (Homo sapiens, UniProt Q9H161 200-286), sequence (Q9H161 200-286): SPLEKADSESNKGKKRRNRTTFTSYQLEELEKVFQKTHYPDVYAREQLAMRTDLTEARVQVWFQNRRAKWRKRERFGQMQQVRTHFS
# PRRX1 [31] = target: PRRX1 (Homo sapiens, UniProt P54821 80-166, F113S)
# PRRX1 (Homo sapiens, UniProt P54821 80-166, F113S), sequence (P54821 80-166 F113S): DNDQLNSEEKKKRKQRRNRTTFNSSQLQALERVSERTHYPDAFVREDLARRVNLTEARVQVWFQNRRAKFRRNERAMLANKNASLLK
# ALX4 [32] = target: ALX4 (Homo sapiens, UniProt Q9H161 200-286, Q225E)
# ALX4 (Homo sapiens, UniProt Q9H161 200-286, Q225E), sequence (Q9H161 200-286 Q225E): as the sequence (Q9H161 200-286) above, with Q26E counted along it
# HOXB9 [33] = target: HOXB9 (Homo sapiens, UniProt P17482 171-250)
# HOXB9 (Homo sapiens, UniProt P17482 171-250), sequence (P17482 171-250): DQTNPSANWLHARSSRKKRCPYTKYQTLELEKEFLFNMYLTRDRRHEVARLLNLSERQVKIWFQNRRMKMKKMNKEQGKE
# MSX2 [34] = target: MSX2 (Homo sapiens, UniProt P35548 130-214, R199I)
# MSX2 (Homo sapiens, UniProt P35548 130-214, R199I), sequence (P35548 130-214 R199I): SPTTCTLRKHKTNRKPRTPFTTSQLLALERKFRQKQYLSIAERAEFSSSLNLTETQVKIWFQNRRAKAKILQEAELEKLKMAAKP
# MSX2 [35] = target: MSX2 (Homo sapiens, UniProt P35548 130-214)
# MSX2 (Homo sapiens, UniProt P35548 130-214), sequence (P35548 130-214): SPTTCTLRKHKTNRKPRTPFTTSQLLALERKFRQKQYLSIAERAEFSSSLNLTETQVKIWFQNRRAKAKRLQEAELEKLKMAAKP
# PROP1 [36] = target: PROP1 (Homo sapiens, UniProt O75360 56-141)
# PROP1 (Homo sapiens, UniProt O75360 56-141), sequence (O75360 56-141): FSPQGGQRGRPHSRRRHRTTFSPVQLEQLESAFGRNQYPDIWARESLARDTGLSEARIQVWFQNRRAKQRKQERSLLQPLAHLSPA
# PROP1 [37] = target: PROP1 (Homo sapiens, UniProt O75360 56-141, R99H)
# PROP1 (Homo sapiens, UniProt O75360 56-141, R99H), sequence (O75360 56-141 R99H): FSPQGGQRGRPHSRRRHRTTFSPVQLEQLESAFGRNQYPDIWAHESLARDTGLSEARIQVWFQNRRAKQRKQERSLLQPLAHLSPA
# ALX3 [38] = target: ALX3 (Homo sapiens, UniProt O95076 139-225, L168Q)
# ALX3 (Homo sapiens, UniProt O95076 139-225, L168Q), sequence (O95076 139-225 L168Q): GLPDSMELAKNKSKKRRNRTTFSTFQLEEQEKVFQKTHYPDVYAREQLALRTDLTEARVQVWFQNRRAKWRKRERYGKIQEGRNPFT
# HOXB9 [39] = target: HOXB9 (Homo sapiens, UniProt P17482 171-250, R186Q)
# HOXB9 (Homo sapiens, UniProt P17482 171-250, R186Q), sequence (P17482 171-250 R186Q): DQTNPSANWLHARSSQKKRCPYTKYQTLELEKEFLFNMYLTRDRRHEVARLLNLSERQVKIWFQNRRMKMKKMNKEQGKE
# ALX3 [40] = target: ALX3 (Homo sapiens, UniProt O95076 139-225, L168V)
# ALX3 (Homo sapiens, UniProt O95076 139-225, L168V), sequence (O95076 139-225 L168V): as the sequence (O95076 139-225 L168Q) above, with Q30V counted along it
# PROP1 [41] = target: PROP1 (Homo sapiens, UniProt O75360 56-141, F88S)
# PROP1 (Homo sapiens, UniProt O75360 56-141, F88S), sequence (O75360 56-141 F88S): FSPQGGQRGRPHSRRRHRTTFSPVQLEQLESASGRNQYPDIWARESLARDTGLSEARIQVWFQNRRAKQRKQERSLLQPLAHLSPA
# MSX2 [42] = target: MSX2 (Homo sapiens, UniProt P35548 130-214, F161Y)
# MSX2 (Homo sapiens, UniProt P35548 130-214, F161Y), sequence (P35548 130-214 F161Y): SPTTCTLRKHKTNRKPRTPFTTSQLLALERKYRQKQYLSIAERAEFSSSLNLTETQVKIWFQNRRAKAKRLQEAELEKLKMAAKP
# PRRX1 [43] = target: PRRX1 (Homo sapiens, UniProt P54821 80-166)
# PRRX1 (Homo sapiens, UniProt P54821 80-166), sequence (P54821 80-166): as the sequence (P54821 80-166 F113S) above, with S34F counted along it
# HESX1 (Homo sapiens, UniProt Q9UBX0 95-180, R165K), sequence (Q9UBX0 95-180 R165K): as the sequence (Q9UBX0 95-180) above, with R71K counted along it
sequence,measurement,setting,value
GCCAGCCC,binding signal,HESX1 [1],"6.58 upbm affinity estimate (log intensity, higher = more binding, comparable within an allelic series)"
same,binding signal,SIX6 [2],"8.95 upbm affinity estimate (log intensity, higher = more binding, comparable within an allelic series)"
same,binding signal,HOXC9 [3],"9.67 upbm affinity estimate (log intensity, higher = more binding, comparable within an allelic series)"
same,binding signal,SIX6 [4],"8.86 upbm affinity estimate (log intensity, higher = more binding, comparable within an allelic series)"
same,binding signal,SIX6 [5],"9.06 upbm affinity estimate (log intensity, higher = more binding, comparable within an allelic series)"
same,binding signal,SIX6 [6],"8.85 upbm affinity estimate (log intensity, higher = more binding, comparable within an allelic series)"
same,binding signal,SIX6 [7],"9.06 upbm affinity estimate (log intensity, higher = more binding, comparable within an allelic series)"
same,binding signal,SIX6 [8],"9.06 upbm affinity estimate (log intensity, higher = more binding, comparable within an allelic series)"
same,binding signal,SIX6 [9],"8.94 upbm affinity estimate (log intensity, higher = more binding, comparable within an allelic series)"
same,binding signal,SIX6 [10],"9.06 upbm affinity estimate (log intensity, higher = more binding, comparable within an allelic series)"
same,binding signal,HESX1 [11],"6.38 upbm affinity estimate (log intensity, higher = more binding, comparable within an allelic series)"
same,binding signal,SIX6 [12],"9.07 upbm affinity estimate (log intensity, higher = more binding, comparable within an allelic series)"
same,binding signal,HOXC9 [13],"9.67 upbm affinity estimate (log intensity, higher = more binding, comparable within an allelic series)"
same,binding signal,ALX1 [14],"6.53 upbm affinity estimate (log intensity, higher = more binding, comparable within an allelic series)"
same,binding signal,SIX6 [15],"9.01 upbm affinity estimate (log intensity, higher = more binding, comparable within an allelic series)"
same,binding signal,HOXC9 [16],"9.67 upbm affinity estimate (log intensity, higher = more binding, comparable within an allelic series)"
same,binding signal,ALX1 [17],"6.62 upbm affinity estimate (log intensity, higher = more binding, comparable within an allelic series)"
same,binding signal,SIX6 [18],"8.96 upbm affinity estimate (log intensity, higher = more binding, comparable within an allelic series)"
same,binding signal,HESX1 [19],"6.42 upbm affinity estimate (log intensity, higher = more binding, comparable within an allelic series)"
same,binding signal,SIX6 [20],"8.98 upbm affinity estimate (log intensity, higher = more binding, comparable within an allelic series)"
same,binding signal,VAX1 [21],"7.02 upbm affinity estimate (log intensity, higher = more binding, comparable within an allelic series)"
same,binding signal,SIX6 [22],"9.01 upbm affinity estimate (log intensity, higher = more binding, comparable within an allelic series)"
same,binding signal,HESX1 [23],"6.51 upbm affinity estimate (log intensity, higher = more binding, comparable within an allelic series)"
same,binding signal,HOXC9 [24],"9.62 upbm affinity estimate (log intensity, higher = more binding, comparable within an allelic series)"
same,binding signal,HESX1 [25],"6.51 upbm affinity estimate (log intensity, higher = more binding, comparable within an allelic series)"
same,binding signal,VAX1 [26],"7.2 upbm affinity estimate (log intensity, higher = more binding, comparable within an allelic series)"
same,binding signal,ALX1 [27],"6.43 upbm affinity estimate (log intensity, higher = more binding, comparable within an allelic series)"
same,binding signal,VAX1 [28],"7.16 upbm affinity estimate (log intensity, higher = more binding, comparable within an allelic series)"
AATAATTG,binding signal,HESX1 [1],"12.3 upbm affinity estimate (log intensity, higher = more binding, comparable within an allelic series)"
same,binding signal,HOXB9 [29],"9.89 upbm affinity estimate (log intensity, higher = more binding, comparable within an allelic series)"
same,binding signal,ALX4 [30],"13.5 upbm affinity estimate (log intensity, higher = more binding, comparable within an allelic series)"
same,binding signal,PRRX1 [31],"11.2 upbm affinity estimate (log intensity, higher = more binding, comparable within an allelic series)"
same,binding signal,ALX4 [32],"12.8 upbm affinity estimate (log intensity, higher = more binding, comparable within an allelic series)"
same,binding signal,HESX1 [11],"12.4 upbm affinity estimate (log intensity, higher = more binding, comparable within an allelic series)"
same,binding signal,HOXB9 [33],"11.3 upbm affinity estimate (log intensity, higher = more binding, comparable within an allelic series)"
same,binding signal,MSX2 [34],"12.6 upbm affinity estimate (log intensity, higher = more binding, comparable within an allelic series)"
same,binding signal,ALX1 [14],"11.5 upbm affinity estimate (log intensity, higher = more binding, comparable within an allelic series)"
same,binding signal,ALX1 [17],"11.3 upbm affinity estimate (log intensity, higher = more binding, comparable within an allelic series)"
same,binding signal,MSX2 [35],"13.7 upbm affinity estimate (log intensity, higher = more binding, comparable within an allelic series)"
same,binding signal,PROP1 [36],"11 upbm affinity estimate (log intensity, higher = more binding, comparable within an allelic series)"
same,binding signal,HESX1 [19],"8.84 upbm affinity estimate (log intensity, higher = more binding, comparable within an allelic series)"
same,binding signal,PROP1 [37],"11.1 upbm affinity estimate (log intensity, higher = more binding, comparable within an allelic series)"
same,binding signal,ALX3 [38],"10.3 upbm affinity estimate (log intensity, higher = more binding, comparable within an allelic series)"
same,binding signal,HESX1 [23],"10.8 upbm affinity estimate (log intensity, higher = more binding, comparable within an allelic series)"
same,binding signal,HOXB9 [39],"11.1 upbm affinity estimate (log intensity, higher = more binding, comparable within an allelic series)"
same,binding signal,ALX3 [40],"9.75 upbm affinity estimate (log intensity, higher = more binding, comparable within an allelic series)"
same,binding signal,PROP1 [41],"7.6 upbm affinity estimate (log intensity, higher = more binding, comparable within an allelic series)"
same,binding signal,MSX2 [42],"13.4 upbm affinity estimate (log intensity, higher = more binding, comparable within an allelic series)"
same,binding signal,HESX1 [25],"8.12 upbm affinity estimate (log intensity, higher = more binding, comparable within an allelic series)"
same,binding signal,PRRX1 [43],"13.2 upbm affinity estimate (log intensity, higher = more binding, comparable within an allelic series)"
